Results taken from PubChem BioAssay.
Unmarked numbers belong to inactive results. For some of these results: Entries with a potency or affinity are not part of this list. Activity calls are given as the source filed them. Unless noted, the rule behind the calls is not given here.

How the values were obtained:
[1] = antimalarial activity against Dd2 strain (AID 2302;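 active = growth inhibition above 50% at the single 2 µM test dose, taken to imply half-maximal potency below 2 µM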;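 note: 0% = DMSO untreated growth and 100% = chloroquine plus artemisinin killed control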); settings: P. falciparum Dd2 in RBCs, LDH growth readout, 72 h; at 2 µM; active compounds read high
[2] = human hepatoma cell viability loss – ATP luminescence, cytotoxicity control for P. falciparum antimalarial project, primary screen (AID 2303;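 active = inhibition above 50%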;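 note: 0% = DMSO wells and 100% = digitonin-killed cells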); settings: HepG2 viability, 24-48 h, at 10 µM, active compounds read high
[3] = molecular target: L-lactate dehydrogenase (Plasmodium falciparum (isolate CDC / Honduras)) (UniProt Q27743); experiment: PfLDH activity inhibition – cell lysate, 3D7 strain, counter-screen for P. falciparum growth inhibition project (AID 2304);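 note: 0% = vehicle and 100% = reference inhibitor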; settings: P. falciparum 3D7 crude extract, LDH APAD/NBT absorbance; at 2 µM; active compounds read high
[4] = inhibition of 3D7 malaria parasite growth – strain 3D7 (AID 2306);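 note: 0% = DMSO wells and 100% = chloroquine plus artemisinin control wells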; settings: P. falciparum 3D7 erythrocytic growth, LDH absorbance, 72 h; at 2 µM; active compounds read high
[5] = molecular target: Calcium-dependent protein kinase 1 (Plasmodium falciparum (isolate 3D7)) (UniProt P62344); experiment: PfCDPK1 kinase inhibitors, biochemical, TCAMS library (AID 1159585; cut-off not given, nearly all actives have IC50 up to about 0.98 µM;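 note: inhibitors leave more ATP so luminescence rises with inhibition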); settings: recombinant PfCDPK1, Kinase-Glo ATP depletion luminescence
[6] = molecular target: Plasmodium falciparum protein kinase 6 (PK6, PF3D7_1337100) (UniProt Q8IDW1); experiment: PfPK6 kinase inhibitors, biochemical, TCAMS library (AID 1159586); settings: recombinant PfPK6, Kinase-Glo ATP depletion luminescence
[7] = molecular target: Protein kinase 7 (PK7), Plasmodium falciparum 3D7 (PF3D7_0213400) (UniProt Q7YTF7); experiment: inhibition of Plasmodium PK7 catalytic activity – biochemical, TCAMS antimalarial set, Kinase-Glo luminescence (AID 1159587); settings: recombinant PfPK7, Kinase-Glo ATP depletion luminescence
[8] = molecular target: Calcium-dependent protein kinase 4 (Plasmodium falciparum (isolate 3D7)) (UniProt Q8IBS5); experiment: PfCDPK4 kinase inhibitors, biochemical, TCAMS library (AID 1159588; cut-off not given, nearly all actives have IC50 up to about 0.91 µM); settings: recombinant PfCDPK4, Kinase-Glo ATP depletion luminescence
Sequence of Calcium-dependent protein kinase 4 (Plasmodium falciparum (isolate 3D7)) (Q8IBS5 whole entry, looked up): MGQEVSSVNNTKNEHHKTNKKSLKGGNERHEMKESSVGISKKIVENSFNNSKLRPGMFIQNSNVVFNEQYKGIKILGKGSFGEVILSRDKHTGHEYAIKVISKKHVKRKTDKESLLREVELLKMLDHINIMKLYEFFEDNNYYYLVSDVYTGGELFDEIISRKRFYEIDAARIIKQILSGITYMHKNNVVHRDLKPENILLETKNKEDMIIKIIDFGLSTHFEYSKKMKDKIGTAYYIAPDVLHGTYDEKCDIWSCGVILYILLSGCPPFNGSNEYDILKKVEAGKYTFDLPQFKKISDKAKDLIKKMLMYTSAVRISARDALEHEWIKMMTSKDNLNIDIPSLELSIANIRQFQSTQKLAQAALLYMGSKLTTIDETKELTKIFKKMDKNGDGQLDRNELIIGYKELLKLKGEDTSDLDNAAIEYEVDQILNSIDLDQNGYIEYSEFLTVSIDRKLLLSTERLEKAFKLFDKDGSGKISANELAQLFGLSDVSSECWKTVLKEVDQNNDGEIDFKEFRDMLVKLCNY

Sequence of Calcium-dependent protein kinase 1 (Plasmodium falciparum (isolate 3D7)) (P62344 whole entry, looked up): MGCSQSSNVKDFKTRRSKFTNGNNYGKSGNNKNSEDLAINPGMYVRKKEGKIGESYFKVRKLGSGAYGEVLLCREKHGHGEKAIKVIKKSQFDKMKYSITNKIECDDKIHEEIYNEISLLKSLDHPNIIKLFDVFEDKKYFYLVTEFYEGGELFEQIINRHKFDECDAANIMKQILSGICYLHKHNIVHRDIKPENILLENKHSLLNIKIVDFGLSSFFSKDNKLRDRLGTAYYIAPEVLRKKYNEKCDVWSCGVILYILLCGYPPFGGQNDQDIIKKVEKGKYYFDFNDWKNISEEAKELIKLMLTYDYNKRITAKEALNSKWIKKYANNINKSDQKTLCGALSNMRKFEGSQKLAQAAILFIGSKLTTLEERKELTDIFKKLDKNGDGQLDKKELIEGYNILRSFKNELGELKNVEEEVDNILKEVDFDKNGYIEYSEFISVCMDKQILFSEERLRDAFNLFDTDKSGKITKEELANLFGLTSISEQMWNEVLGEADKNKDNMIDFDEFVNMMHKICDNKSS
Sequence of Plasmodium falciparum protein kinase 6 (PK6, PF3D7_1337100) (Q8IDW1 1-305): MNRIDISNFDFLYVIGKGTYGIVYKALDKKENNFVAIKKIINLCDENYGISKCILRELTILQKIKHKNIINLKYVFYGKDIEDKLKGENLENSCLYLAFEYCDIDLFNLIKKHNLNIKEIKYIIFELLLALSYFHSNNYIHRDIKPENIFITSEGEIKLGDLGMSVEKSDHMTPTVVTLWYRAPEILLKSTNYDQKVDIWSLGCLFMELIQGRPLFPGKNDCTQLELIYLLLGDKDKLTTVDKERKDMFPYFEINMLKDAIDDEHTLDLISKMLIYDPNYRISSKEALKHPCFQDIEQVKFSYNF
Sequence of Protein kinase 7 (PK7), Plasmodium falciparum 3D7 (PF3D7_0213400) (Q7YTF7 1-343): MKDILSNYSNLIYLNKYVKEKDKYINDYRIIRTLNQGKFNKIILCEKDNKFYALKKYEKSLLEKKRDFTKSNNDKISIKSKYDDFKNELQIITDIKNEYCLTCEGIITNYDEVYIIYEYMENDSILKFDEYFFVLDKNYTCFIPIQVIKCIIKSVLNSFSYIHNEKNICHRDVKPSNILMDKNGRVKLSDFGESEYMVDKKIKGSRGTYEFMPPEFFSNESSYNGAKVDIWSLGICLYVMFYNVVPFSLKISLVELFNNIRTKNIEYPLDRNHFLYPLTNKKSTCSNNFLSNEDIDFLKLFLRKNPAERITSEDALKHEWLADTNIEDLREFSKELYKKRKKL
Sequence of L-lactate dehydrogenase (Plasmodium falciparum (isolate CDC / Honduras)) (Q27743 whole entry, looked up): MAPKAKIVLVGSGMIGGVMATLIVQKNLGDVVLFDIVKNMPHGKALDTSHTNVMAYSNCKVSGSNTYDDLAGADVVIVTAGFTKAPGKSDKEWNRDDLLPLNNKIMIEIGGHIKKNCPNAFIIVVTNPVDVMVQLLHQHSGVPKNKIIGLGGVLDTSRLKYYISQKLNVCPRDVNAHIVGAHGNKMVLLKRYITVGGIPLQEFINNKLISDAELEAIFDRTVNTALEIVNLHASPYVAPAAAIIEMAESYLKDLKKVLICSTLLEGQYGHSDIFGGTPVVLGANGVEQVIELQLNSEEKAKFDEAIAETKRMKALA

| Structure (SMILES) | growth inhibition [1] | inhibition [2] | inhibition [3] | growth inhibition [4] | outcome [5] | outcome [6] | outcome [7] | outcome [8] |
| --- | --- | --- | --- | --- | --- | --- | --- | --- |
| O=C(Nc1ccc(O)c(-c2nc3ccccc3[nH]2)c1)c1ccc([N+](=O)[O-])cc1 | 45% | -2% | -6% | 97% (active) | inactive | inactive | inactive | inactive |
| Cc1cccc(CNc2nc(C)cc(N[C@@H](Cc3ccccc3)C(=O)NCc3cccc(F)c3)n2)c1 | 82% (active) | 39% | -2% | 101% (active) | inactive | inactive | inactive | inactive |
| Cc1cc(N[C@@H](Cc2ccccc2)C(=O)NCc2cccs2)nc(NCCc2ccc(F)cc2)n1 | 83% (active) | 3% | 3% | 100% (active) | inactive | inactive | inactive | inactive |
| CN(c1ccccc1)S(=O)(=O)c1cccc(NC(=O)c2ccc(-n3ccnc3)c([N+](=O)[O-])c2)c1 | -8% | 19% | 2% | 83% (active) | inactive | inactive | inactive | inactive |
| COc1cc(NC(=O)/C=C/c2cccc3cc[nH]c23)ccc1OCCN(C(C)C)C(C)C | 51% (active) | 11% | 5% | 99% (active) | inactive | inactive | inactive | inactive |
| Cc1cc(C(=O)Nc2ccc3c(c2)CCN3C2CCN(Cc3ccc4nsnc4c3)C2)no1 (stereo not drawn) | 94% (active) | -1% | -1% | 90% (active) | inactive | inactive | inactive | inactive |
| CC1(C)[C@H]2CC[C@@H](CNc3nc(NCC(=O)Nc4ccc5ccccc5c4)nc(N4CCC(N5CCCC5)CC4)n3)[C@@H]1C2 | 20% | 6% | -5% | 93% (active) | inactive | inactive | inactive | inactive |
| O=C(c1cccs1)N(Cc1cccc(-c2ccc(CNCCc3ccccc3)cc2)c1)C1CCN(Cc2ccccc2)CC1 | 76% (active) | 3% | -3% | 95% (active) | inactive | inactive | inactive | inactive |
| FC(F)(F)c1ccc2nc(-c3ccc(-c4ccc(CNCc5cnn(-c6ccccc6)n5)cc4)s3)[nH]c2c1 | 89% (active) | 27% | -2% | 100% (active) | inactive | inactive | inactive | inactive |
| COc1ccc(CCNCC(O)c2cccc(Br)c2)c(Cl)c1OC (stereo not drawn) | 70% (active) | 18% | 0% | 87% (active) | inactive | inactive | inactive | inactive |
| NC1CCN(Cc2ccc(-c3cccc(-c4nc5ccc(F)cc5[nH]4)c3)cc2)C1 (stereo not drawn) | 16% | 47% | 3% | 100% (active) | inactive | inactive | inactive | inactive |
| NC(N)=Nc1nc(CCCCCCCCc2csc(N=C(N)N)n2)cs1 | 28% | 27% | 0% | 100% (active) | inactive | inactive | inactive | inactive |
| COc1ccc2nccc([C@@H](O)CN3CCC(NC(=O)c4ccc(Oc5ccccc5)cc4)CC3)c2c1 | 13% | 39% | 2% | 82% (active) | inactive | inactive | inactive | inactive |
| O=C(/C=C/c1ccc(Cl)c(Cl)c1)NCCCCCCN1CCCN(C(=O)Nc2ccc(Cl)c(Cl)c2)CC1 | 8% | 25% | -1% | 100% (active) | inactive | inactive | inactive | inactive |
| NC1=NC(c2ccccc2)(c2ccccc2)C(=O)N1CCCCc1ccccc1 | 81% (active) | 14% | -2% | 96% (active) | inactive | inactive | inactive | inactive |
| O=C(CSc1nc(-c2ccccc2Cl)ns1)Nc1cccc(Cl)c1 | 89% (active) | -8% | -4% | 96% (active) | inactive | inactive | inactive | inactive |
| CN(C)CCOc1ccc2c(c1)CN(C)CC2c1ccccc1 (stereo not drawn) | -1% | 15% | -2% | 91% (active) | inactive | inactive | inactive | inactive |
| COc1cccc(OC)c1-c1ccccc1NC(=O)N1CCCc2cc(C)ccc21 | 84% (active) | 51% (active) | 5% | 82% (active) | inactive | inactive | inactive | inactive |
| COc1ccc2nccc(N3CCC(CCNCc4ccc5c(n4)NC(=O)CO5)CC3)c2n1 | 72% (active) | 19% | -7% | 101% (active) | inactive | inactive | inactive | inactive |
| O=C(Nc1ccc(Cl)c(C(F)(F)F)c1)NC1CCN(CCCCCNC(=O)[C@@H]2C[C@H]2c2ccc(Cl)c(Cl)c2)CC1 | 41% | 79% (active) | -1% | 100% (active) | inactive | inactive | inactive | inactive |
| CCCCCCNC(=O)C1Cc2c([nH]c3ccccc23)C2(CCN(CCc3ccccc3)CC2)N1 (stereo not drawn) | 34% | 41% | 4% | 96% (active) | inactive | inactive | inactive | inactive |

| Structure (SMILES) | growth inhibition [1] | inhibition [2] | inhibition [3] | growth inhibition [4] | outcome [5] | outcome [6] | outcome [7] | outcome [8] |
| --- | --- | --- | --- | --- | --- | --- | --- | --- |
| CCOC(=O)c1cc(Cl)cc(Cl)c1OCCCON1C(N)=NC(N)=NC1(C)C | 97% (active) | 70% (active) | -6% | 93% (active) | inactive | inactive | inactive | inactive |
| COc1ccc2nccc(NN=Cc3ccccc3Cl)c2c1 | 99% (active) | 29% | -4% | 100% (active) | inactive | inactive | inactive | inactive |
| COc1ccc2nccc([C@@H](O)CN3CCC(NCC(=O)Nc4cc(F)cc(F)c4)CC3)c2n1 | 28% | 18% | -8% | 89% (active) | inactive | inactive | inactive | inactive |
| CC(C)(C)c1ccc(CN2CCC(NC(=O)c3ccc(-c4cccc(C(F)(F)F)c4)s3)CC2)cc1 | 96% (active) | 97% (active) | -5% | 100% (active) | inactive | inactive | inactive | inactive |
| COc1ccc(-c2ccnc(-c3cccc(-c4ccccn4)n3)c2)cc1 | 84% (active) | 44% | -1% | 97% (active) | inactive | inactive | inactive | inactive |
| CCCCc1cc(NCC)nc(Nc2ccc(F)cc2)n1 | 56% (active) | 33% | -1% | 98% (active) | inactive | inactive | inactive | inactive |
| O=c1ccc(-c2nc3cc(Cl)c(Cl)cc3n2Cc2ccc(Cl)cc2Cl)c[nH]1 | 67% (active) | -8% | -8% | 88% (active) | inactive | inactive | inactive | inactive |
| Cc1nnnn1-c1ccc(C(=O)N2CCC3(CC2)CN(Cc2ccc(Cl)c(Cl)c2)C(=O)O3)cc1 | 99% (active) | 2% | 2% | 101% (active) | inactive | inactive | inactive | inactive |
| COc1ccc(C2c3cc(OC)c(OC)cc3C(=NO)C2C)cc1OC (stereo not drawn) | 6% | 20% | -2% | 90% (active) | inactive | inactive | inactive | inactive |
| Nc1nc2c(c(=O)[nH]1)-c1cccc(Br)c1CC2 | -3% | 66% (active) | 0% | 97% (active) | inactive | inactive | inactive | inactive |
| CNC(=O)NC1=NC(C)(C)N(OCCCOc2cc(Cl)c(Cl)cc2Cl)C(N)=N1 | 2% | 7% | -3% | 97% (active) | inactive | inactive | inactive | inactive |
| Cn1cc(-c2ccccc2C(=O)O)c(=O)c2cc(Cl)ccc21 | -4% | 16% | -1% | 89% (active) | inactive | inactive | inactive | inactive |
| Cc1c(C(=O)[C@@H]2C[C@H]2CN2CCC(N3CCCCC3)CC2)sc2ccccc12 | 19% | 35% | -1% | 94% (active) | inactive | inactive | inactive | inactive |
| O=C(Nc1ccc(Cl)c(Cl)c1)Nc1ccc(F)c([N+](=O)[O-])c1 | 96% (active) | 49% | -3% | 101% (active) | inactive | inactive | inactive | inactive |
| CN1CCC(c2c[nH]c3ccc(NC(=O)Nc4ccc(-c5ccncc5)c(Cl)c4Cl)cc23)CC1 | 19% | 27% | -1% | 102% (active) | inactive | inactive | inactive | inactive |
| CCCCCCCn1c(=N)n(CC(O)c2ccc(Cl)c(Cl)c2)c2ccccc21 (stereo not drawn) | 100% (active) | 99% (active) | 2% | 98% (active) | inactive | inactive | inactive | inactive |
| COc1cc2c(OC)cccc2cc1CNCCCCCCNCc1cc2cccc(OC)c2cc1OC | 7% | 59% (active) | 1% | 95% (active) | inactive | inactive | inactive | inactive |
| COc1ccc(Nc2cc(C)c3cc(NC(=O)c4ccncc4)ccc3n2)cc1 | 26% | 0% | 2% | 98% (active) | inactive | inactive | inactive | inactive |
| Cc1csc(-c2nonc2NC(=O)COc2ccccc2C(C)C)n1 | 85% (active) | 14% | -1% | 90% (active) | inactive | inactive | inactive | inactive |
| CN1CCN(CCCN(Cc2cccc(-c3cccc(CNCc4ccc5c(c4)OCO5)c3)c2)C(=O)CCC2CCCC2)CC1 | 80% (active) | 85% (active) | 1% | 98% (active) | inactive | inactive | inactive | inactive |
